Measured values: PubChem BioAssay (NCI)
Where “and” joins values, the source holds several entries; their conditions need not be identical. Equal entries are not always repeated. Compounds without any hit were thinned out: in the full panel of roughly 83,000, 20% have a hit.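 48-hour exposure, single concentration, 96-well plates; percent growth endpoint where 0 means no net growth. Active: below 10.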 Calls of active or inactive are those of the source.

Tests used:
Assay in all cases: NCI-60 one-dose screen, 48 h (100 = growth as untreated, 0 = no growth, -100 = all killed)
Details in all cases: 10 µM unless noted
DU-145 prostate = system: DU-145 prostate
K-562 leukemia = system: K-562 leukemia
MALME-3M melanoma = system: MALME-3M melanoma
MDA-MB-231 breast = system: MDA-MB-231 breast
RXF 393 renal = system: RXF 393 renal
SF-268 CNS = system: SF-268 CNS
SF-295 CNS = system: SF-295 CNS
SF-539 CNS = system: SF-539 CNS
UACC-257 melanoma = system: UACC-257 melanoma
M14 melanoma = system: M14 melanoma
HCT-15 colon = system: HCT-15 colon
HT29 colon = system: HT29 colon
SNB-75 CNS = system: SNB-75 CNS
SNB-19 CNS = system: SNB-19 CNS
U251 CNS = system: U251 CNS
PC-3 prostate = system: PC-3 prostate
SK-MEL-5 melanoma = system: SK-MEL-5 melanoma
UACC-62 melanoma = system: UACC-62 melanoma
LOX IMVI melanoma = system: LOX IMVI melanoma
SK-MEL-28 melanoma = system: SK-MEL-28 melanoma

Measured: growth

O=C(N/N=C/c1ccccc1)N/N=C/c1ccccc1
inactive: DU-145 prostate 131% and 109% | K-562 leukemia 95% | MALME-3M melanoma 94.4% and 107% | MDA-MB-231 breast 106% | RXF 393 renal 107% and 98.5% | SF-268 CNS 112% and 100% | SF-295 CNS 92.4% and 105% | SF-539 CNS 100% and 98.3% | UACC-257 melanoma 90.3% and 106% | M14 melanoma 123% and 115% | HCT-15 colon 104% and 103% | HT29 colon 109% and 105% | SNB-75 CNS 103% and 88% | SNB-19 CNS 105% and 106% | U251 CNS 114% and 97.8% | PC-3 prostate 97.7% | SK-MEL-5 melanoma 106% and 94.5% | UACC-62 melanoma 101% | LOX IMVI melanoma 117% and 103% | SK-MEL-28 melanoma 121% and 113%

NC(=O)C1CC2C=CC1C2 (configuration not stated)
active: UACC-257 melanoma -24.1%
inactive: DU-145 prostate 114% and 115% | K-562 leukemia 103% and 93.9% | MALME-3M melanoma 69.2% and 124% | MDA-MB-231 breast 101% and 99.1% | RXF 393 renal 108% and 89.7% | SF-268 CNS 118% and 108% | SF-295 CNS 113% and 95.2% | SF-539 CNS 95.2% and 112% | M14 melanoma 106% and 87.4% | HCT-15 colon 107% and 106% | HT29 colon 107% and 114% | SNB-75 CNS 87% and 93.8% | SNB-19 CNS 92.1% | U251 CNS 98.7% and 99.8% | PC-3 prostate 100% and 98.4% | SK-MEL-5 melanoma 99.9% and 109% | UACC-62 melanoma 102% and 94.3% | LOX IMVI melanoma 90.1% and 94.2% | SK-MEL-28 melanoma 104% and 101%

CCOC(=O)C(C(=O)OCC)C(c1ccccc1)N1CCN(c2ccccc2)CC1 (configuration not stated)
inactive: DU-145 prostate 127% and 109% | K-562 leukemia 120% and 93.5% | MALME-3M melanoma 92.2% | MDA-MB-231 breast 109% and 125% | RXF 393 renal 102% and 97.6% | SF-268 CNS 110% and 100% | SF-295 CNS 108% and 105% | SF-539 CNS 111% and 118% | UACC-257 melanoma 98.6% and 100% | M14 melanoma 102% and 103% | HCT-15 colon 108% and 94.8% | HT29 colon 107% and 106% | SNB-75 CNS 94.7% and 103% | SNB-19 CNS 99.4% and 110% | U251 CNS 105% and 98% | PC-3 prostate 110% and 109% | SK-MEL-5 melanoma 105% and 102% | UACC-62 melanoma 98.7% and 107% | LOX IMVI melanoma 103% and 98.4% | SK-MEL-28 melanoma 109% and 111%

Cc1cc(=O)[nH]c(O)c1C#N
inactive: DU-145 prostate 112% and 106% | K-562 leukemia 106% and 112% | MALME-3M melanoma 98% and 103% | MDA-MB-231 breast 107% and 109% | RXF 393 renal 106% | SF-268 CNS 109% and 101% | SF-295 CNS 99.6% and 98.5% | SF-539 CNS 97.8% and 105% | UACC-257 melanoma 99.4% and 103% | M14 melanoma 99.4% and 101% | HCT-15 colon 98% and 107% | HT29 colon 109% and 116% | SNB-19 CNS 98.4% and 94.7% | U251 CNS 101% and 98.2% | PC-3 prostate 114% and 102% | SK-MEL-5 melanoma 100% and 106% | UACC-62 melanoma 97.7% and 96.5% | LOX IMVI melanoma 98.5% and 97.1% | SK-MEL-28 melanoma 98.2% and 157%

Cn1c(=O)n(-c2ccc(C(C)(C)C#N)cc2)c2c3cc(-c4cnc5ccccc5c4)ccc3ncc21
15.3% (inactive) and 6.2% (active): DU-145 prostate
inactive: K-562 leukemia 10.2% and 10.6% | MDA-MB-231 breast 19.3% and 20%
11.2% (inactive) and 7.46% (active): SF-268 CNS
13.2% (inactive) and -18% (active): PC-3 prostate
9.69% (active) and 14.5% (inactive): HCT-15 colon
active: MALME-3M melanoma -14.1% and -14.8% | RXF 393 renal -22.6% and -17.3% | SF-295 CNS -20.4% and -4.51% | SF-539 CNS -30.1% and -17.4% | UACC-257 melanoma -9.78% and -14.4% | M14 melanoma 7.18% and 0.962% | HT29 colon 4.74% and -10.5% | SNB-75 CNS -30.1% and -24.4% | U251 CNS 8.23% and 8.1% | SK-MEL-5 melanoma -62.1% and -89.1% | UACC-62 melanoma -18.9% and -20.3% | LOX IMVI melanoma 1.14% and 2.87% | SK-MEL-28 melanoma -1.82% and 1.77%

N#CCCOc1ccccc1
inactive: DU-145 prostate 117% | K-562 leukemia 89.6% | MALME-3M melanoma 95.1% | MDA-MB-231 breast 108% | RXF 393 renal 114% | SF-268 CNS 102% | SF-295 CNS 101% | SF-539 CNS 96.2% | UACC-257 melanoma 92.6% | M14 melanoma 97.9% | HCT-15 colon 97.5% | HT29 colon 100% | SNB-75 CNS 101% | SNB-19 CNS 108% | PC-3 prostate 88.7% | SK-MEL-5 melanoma 105% | UACC-62 melanoma 127% | LOX IMVI melanoma 102% | SK-MEL-28 melanoma 101%
